Values joined by “and” are separate entries in the source; they are usually repeats but may differ in a detail not shown here. Identical values can stand only once. Inconclusive results are not listed. Active and inactive are the calls of the source. Unless noted, the call rests on the fitted dose curve; in most records, active means well fitted curve in the direction sought with a large enough effect in the repeat runs; inconclusive means weak or mixed curves; inactive means no such curve, though single readings can be large; an effect the other way counts as inactive or inconclusive.
Columns and labels:
[1] = qHTS assay to identify small molecule agonists of the androgen receptor (AR) signaling pathway in the presence of an antagonist - cell viability counter screen (AID 1259379); further: nearly all actives have a fitted effect of over 25% in size; further: potency means the concentration at half of the fitted maximal effect
Outline: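 Fluorescence from CellTiter-Fluor, added after 15 hr and read 1 hr later, gave cell viability. Cells were MDA-kb2 exposed to compounds (15 concentrations) in the presence of 3.0uM nilutamide at 37C, 0% CO2.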

[2] = qHTS assay to identify small molecule agonists of the estrogen receptor beta (ER-beta) signaling pathway - cell viability counter screen (AID 1259380); further: nearly all actives have a fitted effect of over 30% in size; further: potency means the concentration at half of the fitted maximal effect
Outline: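 Same-well viability counter screen. Cells: ER-beta-UAS-bla HEK293T, plated 6 hr before compound, in 2% charcoal-stripped FBS. Compound exposure 16 hr, 37C; viability by CellTiter-Glo luminescence after 30 min at room temperature.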

[3] = qHTS assay to identify small molecule antagonists of the estrogen receptor beta (ER-beta) signaling pathway - cell viability counter screen (AID 1259382); further: nearly all actives have a fitted effect of over 55% in size; further: potency means the concentration at half of the fitted maximal effect
Outline: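 Following a 6 hr plating period, HEK293T cells carrying a UAS-driven beta-lactamase reporter under ER-beta control received compounds and 1nM E2 (final). After 16 hr at 37C and 2 hr substrate loading, CellTiter-Glo luminescence indicated viability.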

[4] = target: Estrogen receptor (Homo sapiens) (UniProt P03372); assay: qHTS assay to identify small molecule agonists of the estrogen receptor alpha (ER-alpha) signaling pathway in the presence of an antagonist (AID 1259383; calls by dose curve; further: nearly all actives have a fitted effect of over 15% in size; further: potency means the concentration at half of the fitted maximal effect)
Sequence of Estrogen receptor (Homo sapiens) (P03372 whole entry, looked up): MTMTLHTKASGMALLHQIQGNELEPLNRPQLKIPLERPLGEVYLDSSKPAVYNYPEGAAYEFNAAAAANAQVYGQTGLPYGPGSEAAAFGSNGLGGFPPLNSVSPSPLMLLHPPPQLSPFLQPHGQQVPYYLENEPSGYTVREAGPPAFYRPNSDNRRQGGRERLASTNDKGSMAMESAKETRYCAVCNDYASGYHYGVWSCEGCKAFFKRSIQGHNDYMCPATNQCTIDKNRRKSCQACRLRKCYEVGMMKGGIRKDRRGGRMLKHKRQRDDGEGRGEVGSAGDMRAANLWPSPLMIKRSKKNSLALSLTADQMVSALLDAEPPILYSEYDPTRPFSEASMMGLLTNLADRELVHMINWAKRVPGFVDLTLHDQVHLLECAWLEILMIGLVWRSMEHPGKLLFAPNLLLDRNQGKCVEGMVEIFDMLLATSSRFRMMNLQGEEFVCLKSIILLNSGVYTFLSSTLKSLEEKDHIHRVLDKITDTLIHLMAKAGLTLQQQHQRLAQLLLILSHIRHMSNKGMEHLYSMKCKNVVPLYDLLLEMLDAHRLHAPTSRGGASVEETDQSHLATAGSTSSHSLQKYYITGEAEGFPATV
Outline: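 Cells are hormone-deprived for 5 days (charcoal-stripped FBS, no phenol red), plated for 24hr, spiked with 10.0nM ICI-182,780, then dosed at 15 concentrations. After 22hr at 37C, ONE-Glo luminescence reports ERE-luciferase activity.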

[5] = target: Thyrotropin receptor (Homo sapiens) (UniProt P16473); assay: qHTS assay to identify small molecule antagonists of the thyroid stimulating hormone receptor (TSHR) signaling pathway (AID 1259385; calls by dose curve; further: nearly all actives have a fitted effect of over 20% in size; further: potency means the concentration at half of the fitted maximal effect)
Sequence of Thyrotropin receptor (Homo sapiens) (P16473 whole entry, looked up): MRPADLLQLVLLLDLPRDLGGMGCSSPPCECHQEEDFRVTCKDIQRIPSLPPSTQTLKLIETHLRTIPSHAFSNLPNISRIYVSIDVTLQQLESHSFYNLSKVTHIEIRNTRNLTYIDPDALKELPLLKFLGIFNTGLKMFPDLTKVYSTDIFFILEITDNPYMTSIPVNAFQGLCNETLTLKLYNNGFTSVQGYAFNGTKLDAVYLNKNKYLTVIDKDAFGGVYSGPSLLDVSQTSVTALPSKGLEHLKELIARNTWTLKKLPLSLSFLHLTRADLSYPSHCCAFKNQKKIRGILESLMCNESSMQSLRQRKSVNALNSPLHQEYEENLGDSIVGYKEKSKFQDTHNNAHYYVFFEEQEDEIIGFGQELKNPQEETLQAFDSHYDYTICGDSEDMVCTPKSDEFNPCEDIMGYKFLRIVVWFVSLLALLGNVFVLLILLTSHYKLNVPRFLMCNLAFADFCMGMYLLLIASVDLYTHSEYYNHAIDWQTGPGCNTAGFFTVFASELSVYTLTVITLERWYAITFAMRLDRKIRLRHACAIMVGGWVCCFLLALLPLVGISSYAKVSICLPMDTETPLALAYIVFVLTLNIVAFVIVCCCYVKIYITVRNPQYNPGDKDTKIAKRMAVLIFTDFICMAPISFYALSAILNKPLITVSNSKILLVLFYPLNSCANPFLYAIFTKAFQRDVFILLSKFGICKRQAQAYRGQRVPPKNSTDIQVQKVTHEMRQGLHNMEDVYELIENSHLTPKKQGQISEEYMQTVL
Outline: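 TSHR-HEK293 cells were plated and held 18 h at 37C/5% CO2, then given compound plus Ro20-1724 and stimulated with TSH at 1.5 ng/mL final. After 30 min at room temperature, cAMP was detected with cAMP-d2/anti-cAMP-cryptate (1 h) by fluorescence.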

[6] = qHTS assay to identify small molecule agonists of the estrogen receptor alpha (ER-alpha) signaling pathway in the presence of an antagonist - cell viability counter screen (AID 1259386);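 further: cells exposed to compounds for 22 h at 37 °C before the viability read; nearly all actives have a fitted effect of over 30% in size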; further: potency means the concentration at half of the fitted maximal effect
Outline: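 Cells are starved of estrogens for 5 days in charcoal-stripped serum, seeded for 24hr and co-treated with ICI-182,780 (10.0nM final) and test compounds. After 22hr at 37C, viability is read as CellTiter-Fluor fluorescence.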

[7] = target: Androgen receptor (Homo sapiens) (UniProt P10275); assay: qHTS assay to identify small molecule agonists of the androgen receptor (AR) signaling pathway in the presence of an antagonist (AID 1259381; calls by dose curve; further: nearly all actives have a fitted effect of over 15% in size)
Sequence of Androgen receptor (Homo sapiens) (P10275 whole entry, looked up): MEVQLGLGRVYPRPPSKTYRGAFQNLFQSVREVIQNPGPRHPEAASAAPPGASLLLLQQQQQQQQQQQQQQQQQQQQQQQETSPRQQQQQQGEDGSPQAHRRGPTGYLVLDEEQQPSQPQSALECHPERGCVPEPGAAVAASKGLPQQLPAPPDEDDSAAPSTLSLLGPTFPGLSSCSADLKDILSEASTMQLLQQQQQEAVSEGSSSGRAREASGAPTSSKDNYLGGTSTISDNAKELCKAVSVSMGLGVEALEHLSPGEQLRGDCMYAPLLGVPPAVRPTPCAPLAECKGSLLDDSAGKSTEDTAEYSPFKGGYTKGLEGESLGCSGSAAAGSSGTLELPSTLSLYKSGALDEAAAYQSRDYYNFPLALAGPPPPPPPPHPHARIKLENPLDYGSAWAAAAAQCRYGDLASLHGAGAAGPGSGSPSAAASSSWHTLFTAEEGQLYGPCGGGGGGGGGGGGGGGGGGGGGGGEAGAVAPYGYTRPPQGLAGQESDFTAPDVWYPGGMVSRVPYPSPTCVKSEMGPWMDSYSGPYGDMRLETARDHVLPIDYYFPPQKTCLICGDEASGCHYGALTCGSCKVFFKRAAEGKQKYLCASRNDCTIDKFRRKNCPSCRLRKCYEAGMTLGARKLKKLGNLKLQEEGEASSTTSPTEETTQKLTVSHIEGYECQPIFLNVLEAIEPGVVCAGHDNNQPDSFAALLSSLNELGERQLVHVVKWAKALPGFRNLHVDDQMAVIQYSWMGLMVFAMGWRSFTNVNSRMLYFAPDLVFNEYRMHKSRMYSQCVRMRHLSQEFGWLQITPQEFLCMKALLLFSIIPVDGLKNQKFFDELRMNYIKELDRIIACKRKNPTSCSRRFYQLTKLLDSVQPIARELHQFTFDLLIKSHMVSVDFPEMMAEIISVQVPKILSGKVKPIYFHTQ
Outline: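 Cells are MDA-kb2 (human breast carcinoma, MMTV-luc, AR/GR responsive). Nilutamide is present at 3.0uM final throughout; compounds are added at 15 concentrations and incubated 16hr at 37C before ONE-Glo luminescence detection.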

[8] = qHTS assay to identify small molecule agonists or antagonists of the thyroid stimulating hormone receptor (TSHR) signaling pathway - wild type cell line counter screen (AID 1259384; calls by dose curve)
Outline: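 Wild-type HEK293 cells were plated 18 h at 37 C/5% CO2, pin-dosed with compound plus Ro20-1724 medium, held 30 min at room temperature, then given cAMP-d2 and anti-cAMP-cryptate; fluorescence was read after 1 h. Fifteen concentrations, triplicate.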

Measured: Potency

O=C1CCCCCN1SSN1CCCCCC1=O
inactive: [1] | [2] | [3] | [4] | [5] | [6]

CCN(CC)CCCC(C)Nc1c2ccc(Cl)cc2nc2ccc(OC)cc12 (configuration not stated)
active: [1] 11.9 µM | [2] 6.68 µM

Oc1cc2ccccc2c2ccccc12
inactive: [7] | [4]
active: [1] 13.7 µM | [2] 5.45 µM | [3] 7.7 µM | [6] 13.7 µM

CCCC(=O)OC[C@@H](OC(=O)CCC)[C@@H](OC(=O)CCC)[C@H](Cn1c2nc(=O)[nH]c(=O)c-2nc2cc(C)c(C)cc21)OC(=O)CCC
active: [2] 16.8 µM
inactive: [1] | [7] | [3] | [4] | [8] | [5]

CCCCN(CCCC)c1ccc(C(=O)c2ccccc2C(=O)O)c(O)c1
inactive: [1] | [7] | [8] | [5] | [6]
active: [2] 15.5 µM

CCCCCCCCCCCCCCCCCC[N+](C)(C)C
active: [1] 61.3 µM | [2] 27.4 µM | [3] 30.7 µM
inactive: [7] | [4] | [8] | [5]

CO[Si](CCCNc1ccccc1)(OC)OC
inactive: [1] | [2] | [3] | [8]

CC(C)=CCOc1ccc(/C=C/C(=O)c2ccc(OCC=C(C)C)cc2OCC(=O)O)cc1
inactive: [1] | [7] | [4] | [8] | [5] | [6]
active: [2] 5.96 µM

Oc1ccc2c(c1)-c1ccccc1C2
inactive: [1] | [2] | [7] | [3] | [8] | [5] | [6]

C[C@H](CCC(=O)O)[C@H]1CC[C@H]2[C@@H]3CC[C@@H]4C[C@H](O)CC[C@]4(C)[C@H]3CC[C@]12C
inactive: [1] | [4] | [6]
active: [2] 48.4 µM and 48.6 µM | [3] 19.3 µM

CCCCc1oc2ccc(NS(C)(=O)=O)cc2c1C(=O)c1ccc(OCCCN(CCCC)CCCC)cc1
active: [1] 21.1 µM | [2] 11.9 µM | [3] 10.6 µM | [5] 29.8 µM
inactive: [8]

Cc1onc(-c2c(Cl)cccc2Cl)c1C(=O)N[C@@H]1C(=O)N2[C@@H]1SC(C)(C)[C@@H]2C(=O)O
inactive: [1] | [2] | [7] | [3] | [8] | [5] | [6]

O=c1[nH]sc2cc(Cl)ccc12
active: [2] 11.9 µM
inactive: [1] | [7] | [4] | [8] | [6]

O=C(Nc1cccc(C(F)(F)F)c1)c1cc(Br)cc(Br)c1O
active: [1] 4.33 µM | [2] 24.3 µM | [3] 27.3 µM
inactive: [4] | [8] | [5]

O=C(OCC1CO1)C1CCCCC1C(=O)OCC1CO1 (configuration not stated)
inactive: [1] | [2] | [7] | [3] | [8] | [5] | [6]

CCCCCCCC/C=C\CCCCCCCCOCCO
inactive: [4] | [8]
active: [1] 28.2 µM | [2] 28.2 µM | [3] 28.2 µM | [5] 89.1 µM | [6] 35.5 µM

CC/C(=C(\c1ccc(O)cc1)c1ccc(OCCN(C)C)cc1)c1ccccc1
inactive: [7] | [8]
active: [1] 61.3 µM | [2] 24.4 µM | [5] 77.1 µM

Cc1cc(CCN2CCN(c3nsc4ccccc34)CC2)cc2c1NC(=O)CC2(C)C
active: [1] 30.6 µM | [2] 21.7 µM | [3] 19.3 µM | [6] 48.6 µM
inactive: [7] | [4] | [8]

CCOC(=O)/C=C(C)/C=C/C=C(C)/C=C/c1c(C)cc(OC)c(C)c1C
inactive: [1] | [2] | [3] | [4] | [8] | [5]

CN(C/C=C/C#CC(C)(C)C)Cc1cccc2ccccc12
active: [2] 26.6 µM | [3] 29.8 µM
inactive: [1] | [8] | [5] | [6]

CCCCCCCCCCn1cc[n+](CCCCCCCCCC)c1C
active: [1] 24.4 µM | [2] 30.7 µM | [6] 30.7 µM
inactive: [7] | [4] | [8]

CCC(C)Nc1ccc(NC(C)CC)cc1 (configuration not stated)
inactive: [7] | [4]
active: [1] 24.8 µM | [2] 3.93 µM | [3] 5.55 µM

CCCCCCCCOc1ccccc1C(=O)Nc1ccc(C(=O)OCC[N+](C)(CC)CC)cc1
active: [2] 23.7 µM | [3] 23.7 µM
inactive: [1] | [4] | [8] | [5] | [6]

N=C1C=CC(=C(c2ccc(N)cc2)c2ccc(N)cc2)C=C1
active: [1] 12.2 µM | [2] 7.7 µM | [6] 24.3 µM
inactive: [7] | [3] | [4]

CCN(C(=O)c1cc(C)cc(OC[C@H](C)Nc2ccncc2)c1)C(C)C
inactive: [1] | [2] | [3] | [8] | [5]

O=[N+]([O-])c1cc(Cl)c(Cl)c(Cl)c1Cl
active: [1] 24.2 µM
inactive: [3] | [8] | [5] | [6]

Nc1nc2ccccc2n1Cc1ccc(F)cc1
inactive: [7] | [3] | [4] | [8] | [5]
active: [1] 26.6 µM | [6] 29.8 µM

CCCC(c1cc(C(C)(C)C)c(O)cc1C)c1cc(C(C)(C)C)c(O)cc1C
inactive: [8]
active: [1] 31 µM | [2] 12.3 µM | [3] 13.9 µM | [6] 61.9 µM

Clc1ccc2n[nH]nc2c1
inactive: [1] | [2] | [3] | [8] | [5] | [6]

[Cl][Bi]([Cl])([c]1ccccc1)([c]1ccccc1)[c]1ccccc1
active: [1] 60.8 µM | [3] 8.58 µM | [6] 24.2 µM
inactive: [7] | [4]

O=[N+]([O-])c1cc([N+](=O)[O-])c2ccc(S(=O)(=O)O)cc2c1O
inactive: [2] | [3]
active: [1] 21.6 µM | [6] 19.2 µM

c1ccc(CSCc2ccccc2)cc1
inactive: [1] | [2] | [3] | [6]

CCCCCCCCNC(C)C(O)c1ccc(SC(C)C)cc1 (configuration not stated)
inactive: [7] | [4] | [8]
active: [1] 23.7 µM | [3] 13.3 µM | [6] 33.5 µM

Cc1c(C)c2c(c(C)c1OC(=O)CCC(=O)O)CC[C@@](C)(CCC[C@H](C)CCC[C@H](C)CCCC(C)C)O2
inactive: [8] | [5] | [6]
active: [1] 27.6 µM | [2] 1.95 µM

CCOC(=O)O[C@H](C)OC(=O)c1ccc2c(c1)cc(C(=O)NC1CCN(C(C)C)CC1)n2Cc1cc(-c2ccc(Cl)s2)on1
inactive: [4]
active: [1] 45.4 µM | [2] 20.3 µM

CCN(C(=O)N(CC)c1ccccc1)c1ccccc1
inactive: [1] | [2] | [8] | [5]

Oc1ccc(N=Nc2ccccc2)cc1
active: [1] 24.7 µM | [4] 24.7 µM
inactive: [7] | [8] | [5]
